PubChem BioAssay AID504710 (Sanford-Burnham Center for Chemical Genomics, 2011)
Unmarked numbers belong to inactive results. Calls of active or inactive are those of the source.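 Rule for the calls: active = inhibition reaching about 16% in any single replicate (limit read from the data); inactive = the rest.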

target: Hexokinase HKDC1 (Homo sapiens) (UniProt Q2TB90); experiment: HKDC1 hexokinase inhibitors, confirmation, biochemical, single concentration (AID 504710); settings: recombinant HKDC1, G6PDH/diaphorase/resazurin fluorescence; at 20 µM; active compounds read high
Sequence (Q2TB90 whole entry, looked up): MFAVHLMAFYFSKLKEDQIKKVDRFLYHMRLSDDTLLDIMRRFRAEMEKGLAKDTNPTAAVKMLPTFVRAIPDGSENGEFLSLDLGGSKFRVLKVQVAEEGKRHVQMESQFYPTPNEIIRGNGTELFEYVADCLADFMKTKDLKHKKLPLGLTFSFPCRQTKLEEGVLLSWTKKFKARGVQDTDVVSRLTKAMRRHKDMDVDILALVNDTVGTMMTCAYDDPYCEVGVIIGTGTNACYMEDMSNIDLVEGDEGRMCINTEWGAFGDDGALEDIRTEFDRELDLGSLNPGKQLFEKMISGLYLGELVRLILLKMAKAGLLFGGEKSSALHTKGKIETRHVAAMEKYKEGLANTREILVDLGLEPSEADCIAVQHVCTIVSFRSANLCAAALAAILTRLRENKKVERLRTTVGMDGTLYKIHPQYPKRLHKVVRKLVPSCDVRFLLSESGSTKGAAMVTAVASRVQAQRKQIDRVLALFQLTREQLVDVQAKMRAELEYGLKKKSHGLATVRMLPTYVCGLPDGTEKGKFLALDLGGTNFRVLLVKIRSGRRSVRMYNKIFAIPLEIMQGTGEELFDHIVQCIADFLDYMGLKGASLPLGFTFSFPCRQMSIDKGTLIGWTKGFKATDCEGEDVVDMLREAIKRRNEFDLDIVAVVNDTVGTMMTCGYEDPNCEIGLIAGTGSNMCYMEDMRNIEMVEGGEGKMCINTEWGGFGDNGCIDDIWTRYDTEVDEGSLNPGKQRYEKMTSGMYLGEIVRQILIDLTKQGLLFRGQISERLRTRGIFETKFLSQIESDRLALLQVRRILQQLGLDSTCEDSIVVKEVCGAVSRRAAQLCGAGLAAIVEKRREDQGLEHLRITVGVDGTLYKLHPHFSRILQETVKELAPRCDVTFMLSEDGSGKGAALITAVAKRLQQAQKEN

SMILES | inhibition
COc1ccc(NC(=O)CSc2ccc(-c3cccnc3)nn2)c(OC)c1 | 38.8% (active)
O=C(O)c1ccc(S(=O)(=O)/N=C2\C=C(Nc3ccccc3F)C(=O)c3ccccc32)cc1 | 75.7% (active)
O=C(NC1=CC(=O)c2ccccc2C1=O)c1ccccc1 | 69.9% (active)
COc1cc(/C=C2\SC(c3ccc(C)cc3)=NC2=O)ccc1O | 32.2% (active)
O=C(O)c1cc(N2N=C(C(F)(F)F)/C(=C/C=C/c3ccco3)C2=O)ccc1Cl | 57.5% (active)
CN(C)c1ccc(Cc2cc3c(O)ccc(O)c3cc(Cc3ccc(N(C)C)cc3)c2=O)cc1 | 44.7% (active)
COC1=C(Br)C(=O)c2ncccc2C1=O | 64.7% (active)
CC(=O)C1=C(c2cccc([N+](=O)[O-])c2)N(C(C)=O)n2c(C)nnc2S1 | -387%
CCc1ccc(S(=O)(=O)/N=C2\C=C(Nc3ccc(C(=O)O)cc3)C(=O)c3ccccc32)cc1 | 59.8% (active)
COC(=O)c1ccc(NC(=O)CSc2n[nH]c(-c3ccncc3)n2)cc1 | 43% (active)
CC(NNC(=S)N1CCN(c2ccccn2)CC1)c1nccc2ccccc12 (configuration not stated) | -74.7%
CCN=C1NN=C(c2ccc(C)cc2)CS1 | -52%
CCOC(=O)c1c(NC(=O)CSc2nnnn2-c2ccc(OC)cc2)sc(C)c1C | -42.3%
COc1ccc(C(=O)c2coc3c2C(=O)C(=O)c2ccccc2-3)cc1 | 44.8% (active)
O=C(O)CSc1cc(NS(=O)(=O)c2ccc(Cl)cc2)c2ccccc2c1O | 45.6% (active)
COc1ccc(/C=C/C(=O)NC(=S)NNC(=O)c2cnccn2)cc1 | -58.3%
COc1ccc(-n2c(C)cc(C(=O)CCl)c2C)cc1 | 34.3% (active)
Cn1cnnc1SC1c2cccc3cccc(c23)C1NS(=O)(=O)c1ccccc1 (configuration not stated) | -64%
CCc1ccc(C2=NNC(=Nc3cccc(S(=O)(=O)N(C)C)c3)SC2)cc1 | -141%

SMILES | inhibition
Cc1ccc(C)c(-n2nnnc2Sc2nnnn2-c2ccccc2)c1 | 38.7% (active)
Cc1ccc(N=C2C(=S)N(c3ccc(C)cc3)C(=N)N2/N=C/c2ccc(Cl)cc2)cc1 | -45.3%
CC(C)c1nc2oc3c(=O)[nH]cnc3c2c2c1COC(C)(C)C2 | 48.4% (active)
COc1ccc(NC(=O)CSc2ccc(-c3ccco3)nn2)c(OC)c1 | 70.8% (active)
CCN(CC)Cc1cc(O)c(CN(CC)CC)cc1O | 41.2% (active)
CC(=O)NC1C(=O)N(CCN2CCOCC2)c2ccc(Br)cc21 (configuration not stated) | 61% (active)
CCOC(=O)c1ccc(NC(=O)CSc2n[nH]c(-c3ccncc3)n2)cc1 | 50.3% (active)
CCOc1ccc(-n2c(C)cc(C(=O)CCl)c2C)cc1 | 28.5% (active)
CC[n+]1c(/C=C2\Sc3ccccc3N2C)ccc2cccc(C)c21 | -37.8%
O=C(CN(C(=O)CCC(=O)Nc1ccccn1)c1ccc2c(c1)OCO2)NCc1ccc(F)cc1 | 31.3% (active)
O=[N+]([O-])c1ccc(NN=Cc2ccc(O)cc2O)nc1 | 50.8% (active)
Cc1ccc(SC2=C(N(C)C)C(=O)c3ccccc3C2=O)cc1 | 59.9% (active)
Cc1cccc(-n2c3nc(=O)[nH]c(=O)c-3cc3cc([N+](=O)[O-])ccc32)c1 | 46.6% (active)
Cc1ccc2cc(CCNC(=O)c3ccc(S(=O)(=O)N4CCCCC4)cc3)c(=O)[nH]c2c1 | 39.8% (active)
CCOC(=O)C1=C(Cc2ccc(Cl)cc2)C(=O)c2ccccc2C1=O | 39.3% (active)
CCCc1nc2oc3c(NCCOCCO)ncnc3c2c2c1COC(C)(C)C2 | 41.7% (active)
O=C(O)c1ccc2ncsc2c1 | 48.1% (active)
O=C(NCCc1ccccc1)C(c1cccs1)N(C(=O)CCl)c1ccc(Cl)cc1 (configuration not stated) | 23% (active)
